# AmpC detergent – blocks E. coli AmpC beta-lactamase in detergent assay. Potency, µM (highest dose often 114 µM), without a hit: at the highest dose activity change, negative = inhibition, most hits filed as inhibitors. 370,000 tested, 0.041% active. AmpC hydrolysis of nitrocefin, absorbance 480 nm, 0.01% Triton. AID 485294;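 further: 0% = no-compound wells and -100% = no-enzyme wells; nearly all actives have a fitted effect of over 25% in size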
# Target sequence (P00811 whole entry, looked up): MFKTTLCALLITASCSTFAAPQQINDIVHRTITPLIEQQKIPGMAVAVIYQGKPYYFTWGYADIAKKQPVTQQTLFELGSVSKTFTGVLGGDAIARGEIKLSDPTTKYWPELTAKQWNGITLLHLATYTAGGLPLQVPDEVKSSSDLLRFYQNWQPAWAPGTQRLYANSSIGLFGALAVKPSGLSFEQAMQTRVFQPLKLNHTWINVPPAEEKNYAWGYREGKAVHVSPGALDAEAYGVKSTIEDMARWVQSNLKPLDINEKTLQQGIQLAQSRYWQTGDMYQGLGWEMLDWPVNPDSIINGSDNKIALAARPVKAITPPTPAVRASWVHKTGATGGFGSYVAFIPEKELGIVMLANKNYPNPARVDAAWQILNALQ
#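 20 mM phosphate pH 7.0 + 0.01% (detergent screen) or 0.0001% Triton X-100; 5.3 nM AmpC reagent; cpd preinc 15 min RT; nitrocefin (800 uM stock) to start; A480 q20 s × 4 min; Activity was normalised to no-enzyme and no-compound control wells.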
# AMA1-RON2 inh – disrupts binding of P. falciparum AMA1 to RON2; AID 720542; Potency, µM (top dose mostly 58.2 µM), for the others: top-dose activity change, negative = inhibition, actives largely listed as inhibitors; 360,000 tested, 0.2% active; AlphaScreen AMA1-biotinylated RON2 peptide binding;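 further: 0% = vehicle wells and -100% = peptide control; nearly all actives have a fitted effect of over 45% in size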
#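 AMA1 (3D7) with his tag at 25 nM final met compounds first, then biotinylated RON2 peptide at 25 nM; detection used donor plus acceptor beads, 10 µg/mL apiece, read by AlphaScreen after 30 min at room temperature.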
# AmpC inh no detg – inhibitors of E. coli AmpC beta-lactamase without detergent. P00811. AmpC nitrocefin hydrolysis, absorbance 480 nm, 0.0001% Triton. Potency, µM (doses to about 57.1 µM), for the others: at the top dose activity change, negative = inhibition, usual class: inhibitors. 330,000 tested, 0.52% active. AID 485341;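 further: plate controls were no compound for no effect and no enzyme for full effect; nearly all actives have a fitted effect of over 20% in size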
#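 20 mM phosphate pH 7.0 + 0.01% (detergent screen) or 0.0001% Triton X-100; 5.3 nM AmpC reagent; cpd preinc 15 min RT; nitrocefin (800 uM stock) to start; A480 q20 s × 4 min; Activity was normalised to no-enzyme and no-compound control wells.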
# RE007 growth inh – less growth of the S. pombe RE007 Vpr strain; S. pombe RE007 Vpr strain, BacTiter-Glo ATP luminescence, 24 h; Potency, µM (titrated, usually from 92.2 µM), without a hit: at the highest dose activity change, negative = less growth, most hits filed as inhibitors; 360,000 tested, 0.21% active; active means well fitted falling curve with a large enough effect; inconclusive means small, poorly fitted or top-dose-only effect; inactive means no such curve, though single readings can be large or run the other way; further: nearly all actives have a fitted effect of over 50% in size
#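 Fission yeast RE007 carrying one integrated HIV-1 vpr copy, seeded at OD 0.01 in PMG+AL medium with 23 nL pinned compound. Grown 24 h at 30 degrees; viability read by BacTiter-Glo luminescence after 5 min.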
# Active calls of the source: *; ? = inconclusive; · = no result shown; ! = repeats disagree; [ ] = dose if it differs, or a comment. Only some compounds are listed: those with a hit (about 0.79% of all), similar ones and a draw of the others. Unless noted, the call rests on the fitted dose curve; in most records, active means well fitted curve in the direction sought with a large enough effect; inconclusive means small, poorly fitted or top-dose-only effect, or another doubt; inactive means no such curve, though single readings can be large; an effect the other way counts as inactive or inconclusive. Unless noted, on the % scale 0 is the no-effect control and ±100 the full control effect; potency means the concentration at half of the fitted maximal effect.
SMILES,AmpC detergent,AMA1-RON2 inh,AmpC inh no detg,RE007 growth inh
NS(=O)(=O)c1cccc(NC(=O)c2cc(-c3cccs3)nc3ccccc23)c1,10%,-10%,18µM*,-1%
O=C(CCNc1ccc(F)cc1)c1cccc([N+](=O)[O-])c1,-11%,-20%,-27%,18µM*
CCn1c(=O)cc(OCC(=O)Nc2ccc(C)cn2)c2ccccc21,?,-10%,-3%,-1%
CCOC(=O)C1CCCN(c2c(NCCN(CC)c3ccccc3)c(=O)c2=O)C1 (configuration not stated),3%,-3%,22µM*,-7%
O=C(N/N=C\c1ccc(Sc2ccccn2)o1)c1cccc(F)c1,-11%,16%,-49%,-7%
COc1cccc(C(=O)/C=C/c2ccc(N3CCCCC3)c([N+](=O)[O-])c2)c1,-4%,5µM*,-28%,-15%
Cc1ccc(OCC(=O)Nc2ccc3c(c2)OCO3)cc1C,5%,0%,-14%,14%
Cc1ccc(-c2ccc(/C=N/NC(=S)Nc3ccccc3)o2)cc1[N+](=O)[O-],-6%,11%,3.5µM*,1%
Cc1ccc(-c2cc(C(F)F)nc(NCc3cccs3)n2)cc1,?,19%,-14%,-2%
O=C(Cn1c(=O)oc2cc(S(=O)(=O)NCc3ccccc3)ccc21)NCc1ccc(F)cc1,4%,·,·,·
Cc1ccc(NC(=O)c2c(NC(=O)c3ccc(F)cc3)sc3c2CCCC3)cc1C,16%,·,·,·
O=C(O)/C=C/C(=O)Nc1ccc(Oc2ncnc3cc(Cl)ccc23)nc1,2%,-3%,-21%,32µM*
Clc1ccc(-c2nc3cnccn3c2Nc2ccc3c(c2)OCO3)cc1,?,-29%,22µM*,49%
CCn1c2ccccc2c2cc(NC(=O)COC(=O)c3ccccc3F)ccc21,-7%,20%,-28%,6%
O=C1c2ccccc2C(=O)N1OS(=O)(=O)c1ccc(F)cc1,45µM*,-8%,-29%,-7%
NS(=O)(=O)c1ccc(NC(=O)COC(=O)c2cn(-c3ccccc3)nc2-c2ccc(F)cc2)cc1,-8%,-5%,13µM*,0%
O=C(c1ccc2c(c1)OCO2)c1cn(Cc2ccc(Cl)cc2)c2ccc(F)cc2c1=O,-2%,·,·,·
COc1ccc(N2CCN(CC(O)COc3cc(C)ccc3C)CC2)cc1 (configuration not stated),3%,-19%,57%,-9%
CC(=O)Nc1ccc(C(=O)/C=C/c2ccco2)cc1,-10%,-17%,-33%,-28%
COc1ccc(CN2C[C@H]3CCCN3c3cc(Br)ccc3S2(=O)=O)cc1,·,2%,20µM*,10%
COc1cc(C(=O)Nc2ccc3[nH]c(=O)sc3c2)cc(OC)c1OC,12%,·,·,·
COc1ccc(N2CCN(CC(O)COc3ccc(C)cc3C)CC2)cc1 (configuration not stated),0%,25µM*,62%,1%
Fc1ccc(C2=NC(c3cccc(C(F)(F)F)c3)=Nc3ccccc3N2)cc1,18%,·,·,·
COc1ccc(C(=O)c2coc3c2C(=O)C(=O)c2ccccc2-3)cc1,-1%,-23%,-48%,40µM*
O=C(O)c1cc(O)c2c(c1)[C@@H]([C@H]1c3cc(C(=O)O)cc(O)c3C(=O)c3c(O[C@@H]4O[C@H](CO)[C@@H](O)[C@H](O)[C@H]4O)cccc31)c1cccc(OC3O[C@H](CO)[C@@H](O)[C@H](O)[C@H]3O)c1C2=O (some centres not stated),?,?,1.4µM*,2%[18.4 µM]
SMILES,AmpC detergent,AMA1-RON2 inh,AmpC inh no detg,RE007 growth inh
CC1CCc2nn(CC(=O)NCCCN3CCOCC3)cc2C1 (configuration not stated),?,-6%,?,-1%
COc1ccc(CNC(=O)c2cc3cccc4c3n2CC(C)S4)cc1OC (configuration not stated),-9%,·,·,·
O=C(Nc1cccc(-n2cnnn2)c1)c1ccoc1COc1ccc(Cl)cc1,-10%,-8%,7.1µM*,4%
O=C(/C=C/c1ccccc1)c1ccc(NC2=NCCCS2)cc1,?,-7%,28µM*,·
CCOc1ccc(NC(=O)CSC2=Nc3ccccc3C3=NC(CC(=O)NCc4ccc5c(c4)OCO5)C(=O)N23)cc1 (configuration not stated),-1%,·,·,·
CCN(CC)S(=O)(=O)c1ccc(NC(=O)CCc2c(C)nc3cc(-c4ccc(Cl)cc4)nn3c2C)cc1,-11%,·,·,·
COc1ccccc1N1C(=O)c2cccc3c(C(=O)O)ccc(c23)C1=O,2%,1%,1%,21%
Cc1ccc(-n2c3c(c(=O)[nH]c2=O)C(NC(=O)c2ccccc2C)(C(F)(F)F)C(=O)N3)cc1 (configuration not stated),23%,·,·,·
O=C(O)c1ccc(N=Nc2c(O)ccc3ncccc23)cc1,0%,6.3µM*,-27%,-20%
CCOC(=O)c1cccc(NS(=O)(=O)c2cc(Br)cc3c2N(C(=O)C2CC2)CC3)c1,8%,·,·,·
Fc1ccc(N2CCN(C3=Nc4cccc5cccc3c45)CC2)cc1,?,22µM*,-27%[11.4 µM],1%
Cc1ccc(S(=O)(=O)/N=C2/C=C(Sc3ncn[nH]3)C(=O)c3ccccc32)c(C)c1,-18%,·,25µM*,·
Cc1ccc(C)c(Cn2nnc(C(=O)NCc3ccc(Cl)cc3Cl)c2N)c1,14%,·,·,·
COc1cccc(-n2c(SCC(=O)Nc3cc(C)ccc3C)nc3c(oc4ccccc43)c2=O)c1,5%,·,·,·
COC(=O)c1ccccc1NC1c2ccccc2C(=O)N1c1cccnc1 (configuration not stated),?,47%,7.1µM*,-1%
O=C(O)CCCCC1CCSS1 (configuration not stated),50µM*,9%,16µM*,-8%
CC(C)OC(=O)c1c(-c2ccccc2)c(-c2ccccc2)nn(C)c1=O,7%,·,·,·
CSc1ccc(CCNC(=O)Cn2ncc3c(=O)oc4ccc(C)cc4c32)cc1,8%,·,·,·
O=C(Nc1cccc([N+](=O)[O-])c1)c1cc2ccccc2cc1O,0%,44%,13µM*,-14%
CCCCC#Cc1ccc(C(=O)NNC(=O)Nc2cc(Cl)cc(Cl)c2)o1,5%,125%,14µM*,-7%
COc1ccc(N(CC(=O)NCc2ccccc2)S(=O)(=O)c2c(C)nn(C)c2C)cc1,?,-1%,8.9µM*,7%
COc1ccc(Br)cc1CNC(=O)Cn1ncn2nc(-c3cccs3)cc2c1=O,-4%,·,·,·
Cc1cc(C)cc(NC(=O)COC(=O)COc2cccc3c2OC(C)(C)C3)c1,?,-2%,35µM*,0%
Cc1ccc(NCCC(=O)c2cccc([N+](=O)[O-])c2)cc1,?,?,-21%,5.6µM*
O=C(Nc1ccccc1C(=O)N/N=C/c1ccco1)c1ccc(F)cc1,5%,1%,-33%,22µM*
COc1ccc2c(c1)-c1c(ssc1=S)C(C)(C)N2,?,30µM*,-31%,-23%
COc1ccc(N2CCN(C(=O)c3cccnc3SCc3cccc(Br)c3)CC2)cc1,4%,32µM*,113%,11%
CCCNC(=O)Cn1ncc2c3ccccc3n(CCC)c2c1=O,0%,·,·,·

# High-throughput results from PubChem BioAssay.
